# Among all 290,000 compounds or so, about 3,000 (1%) were called active. The list comes from a sample in which actives are over-represented; it also holds similar structures and randomly drawn compounds. A number with no mark means an inactive call. Rule as the data show it: active = inhibition mostly above about 36% (no sharp cut-off); inactive = mostly below about 34%.
# Experiment: inhibition of NOD1-driven NF-kB reporter – cell-based, luminescence, uHTS, primary screen (AID 1578);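 also: HEK-293T reporter cells stimulated with the NOD1 agonist gamma-tri-DAP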
# Conditions: NOD1-driven NF-kB luciferase reporter cells, at 4 µM, stronger effect = higher value
row,Structure (SMILES),inhibition
1,Cc1cc(C(=O)COC(=O)c2ccc(O)cc2)c(C)n1CC1COc2ccccc2O1 (stereo not drawn),-9.9%
2,Cn1cccc1C(NC(=O)c1ccccc1)C(Cl)(Cl)Cl (stereo not drawn),-0.5%
3,Nc1ccc2nc(SCc3ccccc3F)sc2c1,-8.7%
4,C/C(N)=C(/C#N)C(=O)COC(=O)CC12CC3CC(CC(C3)C1)C2,14.9%
5,Cc1ccc2nc(-c3ccccc3)cn2c1,18%
6,CC(C)(C)c1ccc(C(=O)c2c[nH]c(C(=O)NCCCN3CCOCC3)c2)cc1,-19.7%
7,COc1cc2c(=O)n(CCC(=O)NCC3CCCO3)c(=O)n(CC(=O)Nc3ccc(C)c(C)c3)c2cc1OC (stereo not drawn),-11.3%
8,O=C(/C=C/NCc1cccnc1)C(F)(F)C(F)(F)F,-53%
9,Cc1ccccc1Cn1cc(C)c(=O)[nH]c1=O,-20.8%
10,Cc1ccc(C)c(NC(=O)CCN2CC(C)OC(C)C2)c1 (stereo not drawn),-8.9%
11,Cc1nc2c(ccc3nc(NC(=O)Cc4ccccc4)sc32)s1,-51.4%
12,CCCC/C(O)=C1\C(=O)CCCC1=NCCc1c(C)[nH]c2ccc(OC)cc12,-7.7%
13,Cc1ccc(SCc2cc(=O)[nH]c(/N=C(\N)Nc3cccc4ccccc34)n2)cc1,-11.6%
14,Cc1ccc2occ(/C=N/NC(=O)c3ccccc3O)c(=O)c2c1,-14.7%
15,Cc1cc(/C=C2\SC(=S)N(Cc3ccco3)C2=O)c(C)n1-c1cccnc1,8.2%
16,Cc1cccc(C)c1OCCNC(=O)c1ccc2ccccc2n1,53.9%
17,Brc1ccc(OCc2ccccc2)c(CNCc2ccncc2)c1,44.1%
18,Cc1cccc(N2C(=O)c3cccc4c(N)ccc(c34)C2=O)c1,26.2% (active)
19,CCc1cccc(NC(=O)c2cnn(-c3ccccc3)c2C)c1,-1.5%
20,CCOc1ccc(C(=O)CCN2CCCCC2)cc1,44%
21,CC(=O)CSc1nnc2c3ccccc3nc(C(C)(C)C)n12,-19.2%
22,CCOC(=O)c1ccccc1NC(=O)c1cc2ccccc2o1,-31.6%
23,Cc1ccc2c(c1)Oc1ccc(NC(=O)CCCl)cc1C(=O)N2,0.2%
24,C[C@@H]1C[C@@H]2OC(=O)[C@]3(C)[C@H]2[C@@H](OC3(C)O)[C@]2(C)C(=O)C=C[C@H]12 (stereo partly drawn),-7.5%

row,Structure (SMILES),inhibition
1,Cc1ccc(C(=O)OC/C(O)=C(\C#N)c2nc3ccccc3[nH]2)cc1S(=O)(=O)N1CCOCC1,20.1%
2,CCOc1ccc(N2C(=O)CC(/C=C3/N(C)c4ccccc4C3(C)C)C2=O)cc1 (stereo not drawn),-9.6%
3,COc1ccc(CCNC(=O)CSc2nc3c(c(=O)n(C)c(=O)n3C)n2C)cc1OC,-28.4%
4,COc1ccc(NC(=O)c2ccccc2NS(=O)(=O)c2ccc(C)cc2)c([N+](=O)[O-])c1,58.5%
5,O=C(CSc1ccc2nnc(-c3ccncc3)n2n1)Nc1ccc2c(c1)OCCO2,9.6%
6,Cn1nnnc1SCC(=O)Nc1nc(-c2ccc(F)c(F)c2)cs1,-20.9%
7,Clc1cccc(Nc2ncnc3ccc(Br)cc23)c1,11.7%
8,COc1ccc(CCCC(=O)Nc2ccc(F)cc2)cc1,11.5%
9,COc1ccc(S(=O)Cc2ccc(C(=O)NCc3cccc(OC)c3)o2)cc1 (stereo not drawn),-16.8%
10,O=C(CCCN1C(=O)/C(=C\c2cccs2)SC1=S)Nc1cc([N+](=O)[O-])ccc1O,26.3%
11,O=C(NCc1ccccc1)C1CCCC1,67.7% (active)
12,CC(=O)Nc1ccc(S(=O)(=O)Nc2ccn(Cc3ccccc3Cl)n2)cc1,-42.3%
13,COCCN1CCN(C(=O)C2CCC(=O)N(Cc3ccccc3OC)C2)CC1 (stereo not drawn),-18.1%
14,O=C(Nc1ncc([N+](=O)[O-])s1)c1ccc2c(c1)OCO2,69% (active)
15,CC(C)NC(=O)CSc1nnc(-c2ccc3ncccc3c2)n1C,-3.6%
16,Nc1nnc(SCc2c(F)cccc2Cl)s1,-8.2%
17,CCCC(=O)Nc1nc2nc(C)cc(=O)n2[nH]1,-2.3%
18,COc1ccc(C(=O)NNC(=O)C(=O)/C=C(\O)c2ccc(C)cc2)cc1,0.6%
19,CCN1CCN(Cc2ccc(NC(=O)c3ccc(C)c(NC(=O)c4ccc5n[nH]nc5c4)c3)cc2C(F)(F)F)CC1,-1.3%
20,CC1Cc2cc(S(=O)(=O)N3CCC(C(N)=O)CC3)ccc2N1C(=O)C1CC1 (stereo not drawn),-42.9%
21,CCn1c(SCC(=O)N/N=C/c2ccccc2OCC(=O)O)nnc1-c1ccc(C(C)(C)C)cc1,86.7% (active)
22,CC(C)N(C(=O)CO/N=C/c1cccc([N+](=O)[O-])c1)C(C)C,-4.4%
23,O=C(NCCOc1ccccc1)c1ccc2c(c1)OCO2,55.9% (active)
24,O=C1C=C(Nc2ccccc2)c2ccccc2C1=O,-24.6%

row,Structure (SMILES),inhibition
1,COc1ccc(Sc2nnc(Cc3ccccc3)c3ccccc23)cc1,46.4%
2,CCOc1cccc(-c2nnc3sc(C4CCCCC4)nn23)c1,66.8% (active)
3,C[C@H]1CCC[C@]2(C)C[C@H]3OC(=O)C(CN4CCCCCC4)[C@H]3C=C12 (stereo partly drawn),34% (active)
4,Cc1nc(C)c(-c2csc(Nc3ccc(F)cc3)n2)s1,44.7% (active)
5,CC(C)N(C(=O)CSc1nnc(NC(=O)C2CCC2)s1)C(C)C,-7.8%
6,C=CCn1c(SCCOc2ccc(OC)cc2)nnc1C(C)NC(=O)Cc1ccc(OC)cc1 (stereo not drawn),74.9% (active)
7,COC(=O)c1ccc(/C(O)=C(\C#N)c2nc3ccccc3s2)cc1,29.2%
8,Cc1cc2c(cc1S(=O)(=O)Nc1cccc(F)c1)n(C)c(=O)c(=O)n2C,13.5%
9,Cc1ccc(C(=O)n2nc(-c3ccco3)nc2N)cc1,-20.6%
10,CC1Cc2ccccc2N1CC(=O)Nc1ccc(S(=O)(=O)N(C)C)cc1 (stereo not drawn),-7.7%
11,CC(C)c1cccc(C(C)C)c1NC(=O)CN1CCCC1,-21.2%
12,Cc1cccc(C)c1NC(=O)NC1(C(=O)N2CCN3CCCC3C2)CCCCC1 (stereo not drawn),-19.2%
13,O=C(c1cccs1)N1CCC(C(=O)N2CCN(Cc3ccc4c(c3)OCO4)CC2)CC1,-24.9%
14,CC(=O)c1c(C(C)=O)c(C)n(-c2cccc([N+](=O)[O-])c2)c1C,-27.2%
15,COc1cccc(C(=O)Nc2ccc(S(=O)(=O)Nc3nccc(C)n3)cc2)c1,-16.6%
16,Cc1ccc2c(c1)C(=O)CC(c1ccc3c(c1)OCCO3)O2 (stereo not drawn),-0.6%
17,Cc1nc2ccc(F)cc2cc1C(=O)Nc1ccc(Cl)c(Cl)c1,-34%
18,CNC(=O)COC(=O)c1ccccc1Nc1ccccc1,-60.3%
19,O=C(CN1C(=O)c2ccccc2C1=O)Nc1cc([N+](=O)[O-])ccc1O,-38.7%
20,CC(=O)Nc1cccc(S(=O)(=O)N2CCCCCC2)c1,-15.2%
21,O=C(Nc1cccnc1Cl)c1ccc2c(Cl)c3c(nc2c1)CCC3,-39.9%
22,O=S1(=O)C=C(SCc2cccc(Cl)c2)Nc2ccccc21,21.1%
23,O=S(=O)(NCc1nc2ccccc2[nH]1)c1ccccc1,-21.9%
24,CC(=O)Nc1ccc(Nc2nc(-c3sc(NC(C)=O)nc3C)cs2)cc1,32.9%

row,Structure (SMILES),inhibition
1,COc1ccc(Cc2nnc(SCC(=O)NC3CCCC3)o2)cc1,71.8% (active)
2,O=C(O)c1cccc(NC(=S)NCc2ccccc2)c1,-23.1%
3,CSc1ccc(Cl)c(C(=O)OCC(=O)N(C)CCC#N)c1,-28.1%
4,C=CCOC(=O)C1=C(C)Nc2nnnn2C1c1cc(OC)ccc1OC (stereo not drawn),-1.8%
5,Cc1ccc(S(=O)(=O)c2nc(S(C)(=O)=O)sc2N2CCCCCC2)cc1,32.4%
6,COc1ccccc1NC(=S)N1CCc2cc(OC)c(OC)cc2C1,-30%
7,CCOC(=O)CSc1nc2c(sc(=S)n2Cc2ccco2)c(=O)n1-c1ccccc1,16.8%
8,Cc1cccc(N=Nc2ccc(O)c3ncccc23)c1,108% (active)
9,CC(C)NC(=O)C1CCN(C2CCN(C(=O)c3cc4c(s3)CCCCC4)CC2)CC1,-13.9%
10,COc1ccc(/C=C2\COc3ccccc3C2=O)c(OC)c1,-27.3%
11,CCOC(=O)c1cnc2ccc(OCC)cc2c1NCCN1CCOCC1,-21.5%
12,N#Cc1c(Cl)nsc1NC(=O)c1ccccc1,89.1% (active)
13,O=C(CCCn1c(=S)[nH]c2cc3c(cc2c1=O)OCO3)N1CCN(c2ccc(F)cc2)CC1,-8.6%
14,CCN(CC(=O)NCc1ccc(Cl)cc1)C(=O)/C=C/c1ccc(Cl)c([N+](=O)[O-])c1,-18.8%
15,O=C(C1CCN(Cc2cn[nH]c2-c2ccc(F)cc2F)CC1)N1CCOCC1,-5.7%
16,COC(=O)c1ccccc1NS(=O)(=O)c1ccc(NC(C)=O)cc1,0.6%
17,COc1ccc(OC)c(NC(=O)C2CCN(c3ncccn3)CC2)c1,-1.7%
18,O=C(CCN1CCN(Cc2ccccc2)CC1)NNC(=O)Cc1ccc(Cl)c(Cl)c1,-1.2%
19,CCOC(=O)C1(CCc2ccccc2)CCN(Cc2ccc(C(=O)OC)cc2)CC1,13.7%
20,COc1ccc(/C=N\NC(=O)c2ccccc2)cc1COc1ccc(F)cc1,39.2%
21,O=C(CCl)Nc1cccc(Oc2ccccc2)c1,75.3% (active)

# Reference: PubChem BioAssay AID1578 (Sanford-Burnham Center for Chemical Genomics, 2009)
